The text below walks through data of PubChem BioAssay (Tox21).

Each structure is given as a SMILES string. A number with no mark means an inactive call. Records with an inconclusive call do not appear. Active and inactive are the calls of the source. Unless noted, calls follow the shape of the dose curve; as a rule, active = well fitted curve in the direction sought with a large enough effect in the repeat runs; inconclusive = weak or mixed curves; inactive = no such curve, though single readings can be large; an effect the other way counts as inactive or inconclusive.

Test [1] in a line: qHTS assay to identify small molecule agonists of the estrogen related receptor (ERR) signaling pathway from Tox21 library (AID 1224849; calls by dose curve; also: nearly all actives have a fitted effect of over 15% in size). The settings on record: ERR reporter cell line, ONE-Glo luciferase, 18 h; series mostly up to 92.4 µM. In a few lines: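 Reporter cells (ERR, NTP source) treated with Tox21 10K compounds 18 h, 37 C. Readout: ONE-Glo luminescence, 30 min RT.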

Test [2] can be described thus: qHTS RealTime-Glo MT Cell Viability Assay in HepG2 cells - 24 hour (AID 1224867). Also: nearly all actives have a fitted effect of over 50% in size. The settings on record: RealTime-Glo luminescence; series mostly up to 76.8 µM. In a few lines: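 Cells + NanoLuc/prosubstrate dispensed (600 cells/well) → 5 h at 37 C/5% CO2 → compounds in DMSO transferred → 40 h incubation at 37 C, luminescence read at 0, 8, 16, 24, 32, 40 h.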
(In qHTS, concentration-response curves come from the screen itself.)

The nature of test [3]: qHTS RealTime-Glo MT Cell Viability Assay in HEK293 cells - 32 hour (AID 1224868). Also: nearly all actives have a fitted effect of over 50% in size. Also: potency is read from the fitted curve at half-maximal effect. As to activity change, negative = cytotoxic: top concentration of the series differs between compounds. The settings on record: RealTime-Glo luminescence; series mostly up to 76.8 µM. The procedure, abridged: (§1)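 Tox21 10K qHTS, HEK293, 600 cells/well, RealTime-Glo reagent co-dispensed with cells; 5 h preincubation, compound by pintool, 37 C, luminescence at 0–40 h.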
A short description of test [4]: A CellTox Green Cytotoxicity Assay to monitor cytotoxicity in HEK293 cells - 0 hour (AID 1224869). Also: nearly all actives have a fitted effect of over 50% in size. The following applies: CellTox Green fluorescence; series mostly up to 76.8 µM. In a few lines: (§2)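 Homogeneous no-lysis format: HEK293 cell suspension mixed with CellTox Green reagent, seeded, incubated 5 h at 37 C/5% CO2, then dosed by pintool with compound in DMSO.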

The nature of test [5]: qHTS RealTime-Glo MT Cell Viability Assay in HepG2 cells - 40 hour (AID 1224870). Also: nearly all actives have a fitted effect of over 50% in size. The following applies: RealTime-Glo luminescence; series mostly up to 76.8 µM. In a few lines: (§3)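 HepG2 cells mixed with RealTime-Glo MT reagents (NanoLuc plus cell-permeant prosubstrate) were seeded at 600 cells/well, incubated 5 h at 37 C/5% CO2, then pinned with compounds in DMSO; nonlytic luminescence tracked viability during 40 h treatment.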

Test [6] can be described thus: A CellTox Green Cytotoxicity Assay to monitor cytotoxicity in HEK293 cells - 40 hour (AID 1224871). Also: nearly all actives have a fitted effect of over 45% in size. The following applies: CellTox Green fluorescence; series mostly up to 76.8 µM. The procedure, abridged:
as §2

The nature of test [7]: qHTS RealTime-Glo MT Cell Viability Assay in HEK293 cells - 16 hour (AID 1224872). Also: nearly all actives have a fitted effect of over 50% in size. Also: potency is read from the fitted curve at half-maximal effect. As to activity change, negative = cytotoxicity: top concentration of the series differs between compounds. The settings on record: RealTime-Glo luminescence; series mostly up to 76.8 µM. The procedure, abridged: as §1
Test [8] can be described thus: qHTS RealTime-Glo MT Cell Viability Assay in HepG2 cells - 8 hour (AID 1224873). Also: nearly all actives have a fitted effect of over 55% in size. The settings on record: RealTime-Glo luminescence; series mostly up to 76.8 µM. In a few lines: as §3
Test [9] can be described thus: qHTS RealTime-Glo MT Cell Viability Assay in HEK293 cells - 40 hour (AID 1224874). Also: nearly all actives have a fitted effect of over 50% in size. The settings on record: RealTime-Glo luminescence; max response: stronger effect = lower value. The procedure, abridged:
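Measured as luminescence from the same continuously cultured HEK293 wells at successive time points (0, 8, 16, 24, 32, 40 h) after compound addition. Reagent present from seeding; dosing at 5 h; incubation 37 C.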

A short description of test [10]: A CellTox Green Cytotoxicity Assay to monitor cytotoxicity in HEK293 cells - 24 hour (AID 1224875). Also: nearly all actives have a fitted effect of over 45% in size. The settings on record: CellTox Green fluorescence; series mostly up to 76.8 µM. In a few lines: as §2
% is scaled to controls: 0 for no effect and ±100 for the full control effect.

As for `NC(=O)C1(N2CCCCC2)CCN(CCCC(=O)c2ccc(F)cc2)CC1`, the call in test [1], in test [2], in test [5] and in test [8] was inactive. The Potency entry in [3], in [4], in test [6], in test [7] and in [10] was “inactive” in each case. Besides, in test [9], the max response was -22.3%.

As for `C[CH2][Ge]([Cl])([CH2]C)[CH2]C`, the result in [1], in test [2], in test [5] and in [8] was inactive. In addition, the Potency result in test [3], in [4], in [7] and in [10] was “inactive” each time. Further, the max response in [9] is 1.99%.

For the molecule `CC(C)C(=O)Nc1cccc(C(F)(F)F)c1`, the molecule was classed as inactive in [1], in test [2], in [5] and in [8]. Also, the Potency result in test [3], in test [4], in test [6], in [7] and in test [10] was “inactive” throughout.

For the molecule `Cc1nc2n(c(=O)c1CCN1CCC(C(=O)c3ccc(F)cc3)CC1)CCS2`, the call in test [1], in test [2], in test [5] and in test [8] was inactive. In addition, the Potency in [3] is 5.35 µM (active); in test [7], 9.52 µM (active). Further, the Potency result in test [4], in test [6] and in test [10] was “inactive” in each case.

Take `CCCCOC(=O)C(C)OC(=O)CCC` (stereo unspecified): the molecule was classed as inactive in test [1], in [2], in test [5] and in [8]. The Potency entry in [3], in test [4], in [6], in test [7] and in [10] was “inactive” in each case. In addition, the max response in [9] is 13%.

On to `C1CCN2C[C@@H]3C[C@@H](CN4CCCC[C@@H]34)[C@H]2C1`, for which the outcome in test [1], in [2], in test [5] and in test [8] was inactive. Besides, the Potency result in test [3], in test [4], in test [6], in test [7] and in test [10] was “inactive” in each case.

As to `CCC1COC(=O)O1` (stereo unspecified), the outcome in test [1], in test [2] and in test [5] was inactive. Besides, the Potency entry in [3], in [4], in test [6], in test [7] and in test [10] was “inactive” in each case. The max response in [9] was -0.285%.

Regarding `O=C(O)C(=O)Nc1cccc(-c2nn[nH]n2)c1`, the call in test [2], in test [5] and in [8] was inactive. The Potency result in [3], in test [4], in [6], in [7] and in test [10] was “inactive” in each case. The max response in [9] is 0.908%.

Consider `CC(C)(C)NCCO`, for which the result in [1], in test [2], in [5] and in test [8] was inactive. The Potency result in test [3], in test [4], in [7] and in test [10] was “inactive” throughout.

For the molecule `CC(C)COC(=O)/C=C/c1ccccc1`, the molecule was called inactive in test [1], in test [2] and in test [5]. Further, the Potency result in test [3], in [4], in test [7] and in [10] was “inactive” throughout. Also, the max response in [9] is -4.89%.

For `CCCCCCCCCCCCC1CO1` (stereo unspecified), the result in test [2], in [5] and in test [8] was inactive. Also, the Potency entry in test [3], in test [4], in [6], in [7] and in [10] was “inactive” in each case. Also, the max response in test [9] was -5.34%.

Consider `C[N+](C)(C)CC(O)CCl` (stereo unspecified), for which the outcome in test [2], in [5] and in test [8] was inactive. The Potency result in test [3], in test [4], in test [6], in [7] and in test [10] was “inactive” each time. For the same molecule, the max response in [9] is -4.6%.

With `Nc1c(NC/C=C\COc2cc(CN3CCCCC3)ccn2)c(=O)c1=O`, the activity change, negative = cytotoxicity in test [2] is 1.59% [at 15.8 µM]; in test [7], 2.61% [at 15.8 µM]. The results for the activity change, negative = cytotoxic in [3] and in test [5] were 2.38% [at 15.8 µM] and 1.19% [at 15.8 µM], respectively. The cytotoxicity in test [4] is -1.89% [at 15.8 µM]. Also, in [6], the cytotoxicity increase is 6.78% [at 15.8 µM]. The viability change, negative = cytotoxic in test [8] is 6.05% [at 15.8 µM]. Also, the max response in [9] is -0.39%.

On to `CCN1CN(CC)CN(CC)C1`, for which the outcome in test [2], in test [5] and in test [8] was inactive. Besides, the Potency entry in [3], in [4], in test [6] and in test [7] was “inactive” in each case.

As for `BrC/C=C/CBr`, the activity change, negative = cytotoxicity in test [2] is 3.48% [at 15.8 µM]; in test [7], 1.42% [at 15.8 µM]. Moreover, the activity change, negative = cytotoxic was -0.679% [at 15.8 µM] in [3] and -1.8% [at 15.8 µM] in test [5]. In addition, the cytotoxicity in test [4] is 0.203% [at 15.8 µM]. Moreover, the cytotoxicity increase in test [6] is 1.51% [at 15.8 µM]. The viability change, negative = cytotoxic in test [8] is 2.32% [at 15.8 µM]. Besides, in test [9], the max response was -1.67%.

Regarding `COc1cc(C=O)ccc1OC(=O)C(C)C`, the outcome in [1], in test [2] and in [5] was inactive. Besides, the Potency result in test [3], in [4], in test [7] and in test [10] was “inactive” in each case. The max response in test [9] is -2%.

Take `NC(Cc1c[nH]c2ccccc12)C(=O)O` (stereo unspecified): the outcome in test [2], in test [5] and in test [8] was inactive. In addition, the Potency result in test [3], in [4], in test [6] and in [7] was “inactive” each time. In [9], the max response is 13.4%.

Take `CN[C@@H]1[C@H](O)[C@H](NC)[C@H]2O[C@@]3(O)C(=O)C[C@@H](C)O[C@H]3O[C@@H]2[C@H]1O`: the call in test [2], in test [5] and in [8] was inactive. In addition, the Potency result in test [3], in test [4], in test [6] and in [7] was “inactive” in each case. The max response in [9] is -13.7%.

As for `CC1=CC[C@H](CC=O)C1(C)C`, the molecule was classed as inactive in [2], in [5] and in test [8]. For the same molecule, the Potency result in test [3], in test [4], in [6] and in test [7] was “inactive” in each case.

Take `COc1cc([N+](=O)[O-])ccc1N`: the result in [2], in test [5] and in [8] was inactive. Also, the Potency result in test [3], in test [4], in test [6] and in [7] was “inactive” in each case.

On to `C1=C\CC/C=C\CC/1`, for which the molecule was classed as inactive in [2], in test [5] and in test [8]. Further, the Potency entry in test [3], in test [4], in test [6] and in test [7] was “inactive” throughout. In addition, the max response in [9] was 16.6%.

`CC(=O)OC(C)(C)Cc1ccccc1`: the molecule was classed as inactive in test [2], in test [5] and in test [8]. Further, the Potency result in test [3], in [4], in test [6] and in test [7] was “inactive” in each case. The max response in test [9] is 6.53%.

In the case of `Nc1cc(Cl)cc(S(=O)(=O)O)c1O`, the result in test [2], in [5] and in test [8] was inactive. For the same molecule, the Potency result in test [3], in test [4], in test [6] and in test [7] was “inactive” throughout. For the same molecule, the max response in [9] is -4.63%.

As for `CCCCCCCCC(=O)OCC`, the outcome in test [1], in [2] and in test [5] was inactive. Moreover, the Potency result in [3], in test [4], in [7] and in [10] was “inactive” each time.

As for `CCN(CCO)c1cccc(C)c1`, the molecule was called inactive in test [1], in test [2] and in test [5]. Further, the Potency entry in [3], in test [4], in [7] and in [10] was “inactive” throughout.

In the case of `Nc1nc(=O)n([C@@H]2O[C@H](CO)[C@@H](O)[C@@H]2F)cc1I`, the molecule was classed as inactive in test [2], in test [5] and in test [8]. Moreover, the Potency result in [3], in test [4], in test [6], in test [7] and in [10] was “inactive” in each case. Besides, in [9], the max response is 3.93%.
